# Compound activity: PubChem BioAssay, National Center for Advancing Translational Sciences (NCATS)
# The list is not random: actives were taken first. Their share in the collection is about 4.7%.
# D1 agonist = agonists of human D1 dopamine receptor; P21728; HEK293 T-REx D1 cells, calcium flux, agonist mode; activation, % at 2 µM; hit rate 1% among 360,000; AID 504660
# Target sequence (P21728 whole entry, looked up): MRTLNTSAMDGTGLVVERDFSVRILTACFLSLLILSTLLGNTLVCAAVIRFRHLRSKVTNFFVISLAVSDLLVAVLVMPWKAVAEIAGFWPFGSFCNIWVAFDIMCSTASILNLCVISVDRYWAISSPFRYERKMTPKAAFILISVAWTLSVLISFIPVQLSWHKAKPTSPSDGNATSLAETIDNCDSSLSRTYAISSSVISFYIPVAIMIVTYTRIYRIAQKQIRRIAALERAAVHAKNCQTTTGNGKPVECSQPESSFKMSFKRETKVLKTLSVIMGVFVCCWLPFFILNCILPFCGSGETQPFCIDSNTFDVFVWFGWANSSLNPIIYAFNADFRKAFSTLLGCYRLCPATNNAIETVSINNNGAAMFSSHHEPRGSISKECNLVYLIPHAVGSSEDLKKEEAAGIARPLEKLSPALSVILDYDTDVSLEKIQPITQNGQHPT
#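 Tetracycline-induced HEK293 TREx D1 cells, force-coupled to calcium signalling, were dye-loaded with a no-wash calcium kit. Compound was pin-added after a 10 s baseline. Fluorescence was read kinetically at 1 cycle/s for 180 s, with calcium rises flagged as agonism.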
# TRHR enhancer = allosterically enhances the human TRH receptor; enhancement, % at 2 µM; AID 493056; hit rate 0.66% among 360,000; P34981; TRHR cells, fluo-8 calcium fluorescence, EC20 TRH enhancement; in the data active = enhancement above about 30%
#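 Enhancer read-out: after compound pinning and an initial kinetic agonist-mode read, an EC20 of TRH (10 nM final) was injected and fluo-8 calcium signal (Ex 480/Em 530) followed at 1 s/cycle for 100 cycles in TRHR-expressing cells.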
# D1 antag = blocks dopamine activation of the human D1 receptor; P21728; AID 504652; hit rate 3.2% among 360,000; HEK293 TREx D1 cells, calcium flux, dopamine EC80; stronger effect = lower value; activity change, negative = inhibition, % at 10 µM; in the data active = activity change below about -30%
#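 HEK293 T-REx cells expressing inducible, force-coupled D1 receptor; no-wash Ca dye, 30–90 min RT. Cmpd → 180 s read at 1 Hz → EC80 DA → 180 s read.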
# D1 PAM = potentiators of human D1 dopamine receptor | HEK293 TREx D1 cells, calcium flux, dopamine EC20 potentiation | potentiation, % at 10 µM | hit rate 0.036% among 360,000; in the data active = potentiation above about 30%
# TRHR ag = agonists of human TRH receptor; hit rate 0.18% among 360,000; TRHR cells, calcium flux fluo-8, FDSS agonist mode; P34981; activation, % at 2 µM
#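 In this calcium-flux screen, cells bearing human TRHR are dye-loaded with fluo-8, baselined for 10 cycles, then exposed to library compounds; positive kinetic calcium responses during the agonist phase mark hits, with TRH as control.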
# Hits are given with their value; - = inactive; . = not tested or not shown. Rule as the data show it, unless noted: active = activation above about 30%; inactive = the rest.
SMILES,D1 agonist,TRHR enhancer,D1 antag,D1 PAM,TRHR ag
Cc1cc2c(s1)c1cnn(Cc3ccc(-n4cncn4)cc3)c(=O)c1n2C,-,-,-,-,-
Cc1cc(C)c2ccc(=S)[nH]c2n1,-,-,-,-,-
COc1ccc(-c2noc(CCC(=O)Nc3cccc(C)c3)n2)cc1,-,-,-45,-,-
COc1ccccc1OCCNC(=O)C1CC(=O)N(Cc2ccc(C)cc2)C1 (stereo unspecified),-,-,-,-,-
COc1ccccc1NC(=S)NNC(=O)c1ccccc1Br,-,-,-80,-,-
Cc1cc(O)c(NC(=S)NC(=O)c2ccc(-c3ccc(Cl)cc3)o2)cc1C,-,-,-34.0,-,-
CCOC(=O)C(NC(=O)CC(C)C)(Nc1sc(C)c(CC)c1C#N)C(F)(F)F (stereo unspecified),-,-,-83,-,-
CN(C)S(=O)(=O)Oc1ccsc1C(=O)Nc1ccc(C(F)(F)F)cc1,-,-,-,.,-
CC(=O)N1CCCc2cc(S(=O)(=O)N3CCC(C(=O)NCc4cccc(C)c4)CC3)ccc21,-,-,-,-,-
COc1ccc(CCC(C)NCCc2ccc(Cl)cc2Cl)cc1 (stereo unspecified),51,-,-,-,-
O=C(NNc1ccc([N+](=O)[O-])cc1)c1ccccc1F,-,-,-,-,-
CC1CN(S(=O)(=O)c2cccc(C(=O)N(CCc3ccccc3)Cc3ccccc3)c2)CC(C)O1 (stereo unspecified),-,-,-,-,-
Clc1cnc(N/N=C/c2ccncc2)c(Cl)c1,-,-,-,-,-
Cc1csc(=O)n1CC(=O)OCC(=O)Nc1ccc(F)c(F)c1,-,32.6,-,-,-
Cc1ccc(Cl)cc1N1CCN(S(=O)(=O)c2c(C)[nH]c(C)c2C(=O)N2CCCCC2)CC1,-,-,-,-,-
OCC[C@@H]1C[C@@H](O)[C@H](O)[C@]2(CCc3ccccc3CO2)O1,-,-,-,-,-
COc1ccc(OC)c(NC(=O)c2sc3nc(Cc4ccccc4)cc(C(F)(F)F)c3c2N)c1,-,-,-,-,-
Cc1cc(=O)oc2cc(OC(C)C(=O)NC3CCCC3)ccc12 (stereo unspecified),-,-,-,-,-
CCOC(=O)N1CCN(Cc2nc(-c3cccc(C)c3)no2)CC1,-,-,-31.3,-,-
CCCCCCOc1ccc(N2C(=O)CC(N3CCN(C(=O)c4ccco4)CC3)C2=O)cc1 (stereo unspecified),-,-,-40.8,-,-
CCOC(=O)N1CCN(C(=O)CN(Cc2ccc(Cl)cc2)S(=O)(=O)c2ccccc2)CC1,-,-,-39,-,-
C[C@@H](NC(=O)[C@@H]1Cc2ccccc2CN1C(=O)OC(C)(C)C)C(=O)NC1CCCC1,-,-,-40,-,-
O=C(CSc1nc(-c2ccc(F)cc2)[nH]c1-c1ccccc1)NCC1CCCO1 (stereo unspecified),-,-,-,-,-
CCC(C)NC(=O)c1cc(Sc2cccc(Cl)c2)nc2ccccc12 (stereo unspecified),-,-,-61,-,-
NC(=O)C1(c2ccccc2)CCCN1C(=O)c1ccccc1Br (stereo unspecified),-,35.9,-,-,-
SMILES,D1 agonist,TRHR enhancer,D1 antag,D1 PAM,TRHR ag
O=C(OCCN1CCN(C2=NS(=O)(=O)c3ccccc32)CC1)c1ccccc1F,-,-,-32,-,-
CCc1nn(CC(=O)NCC(C)c2ccccc2)c(=O)c2cc3c(OC)cccc3n12 (stereo unspecified),-,-,-,-,-
CCS(=O)(=O)NCCc1csc(-c2cccnc2)n1,-,-,-35.9,-,-
COCCn1c(SCC(=O)N(C)c2ccccc2)nc2c([nH]c3ccccc32)c1=O,-,-,-,-,-
COc1ccc(-c2nc(C#N)c(N3CCC(C(N)=O)CC3)o2)cc1,-,-,-,-,-
CC(Oc1ccc(Br)cc1)C(=O)Nc1ccncc1 (stereo unspecified),-,-,-,-,-
COc1cc(OC)c2c(C)c(Cl)c(=O)oc2c1,-,-,-36.3,-,-
Cc1ccccc1Nc1nc(N)c2ccccc2n1,-,-,-,-,-
CCOC(=O)C1C(=O)CC(C)(O)C(C(=O)OCC)C1c1ccc(Br)cc1 (stereo unspecified),-,-,-30,-,-
CC(Oc1cc2oc(=O)c3c(c2cc1Cl)CCC3)C(=O)NC1CC(C)(C)NC(C)(C)C1 (stereo unspecified),-,-,-,-,-
CCNc1nc(C#N)nc2c1ncn2-c1cccc(Cl)c1,-,-,-,-,-
COc1ccc(OC)c(NS(=O)(=O)c2c(C)nc3sccn3c2=O)c1,-,-,-,-,-
CCOC(=O)N1CCN(C(=O)c2cc3cc(Br)ccc3oc2=O)CC1,-,41,-,-,-
COc1cc(C2C3=C(CC(C)(C)CC3=O)Nc3ccccc3N2C(C)=O)cc(OC)c1OC (stereo unspecified),-,-,-32,-,-
CC(C)(C)NC(=O)C1N(c2cccnc2)C(=O)C2C(C(=O)Nc3ccccc3)C3(C)C=CC21O3 (stereo unspecified),-,-,-,-,-
Cc1ccc(S(=O)(=O)N2CCCCC2)cc1NC(=O)C1CCC1,-,-,-33.6,.,-
Cc1ccc(-c2nnc(SCc3ccccc3C#N)o2)cc1,-,-,-,-,-
CCc1ccc(C(C)NC(=O)c2ccc3c(c2)OCO3)cc1 (stereo unspecified),-,-,-41.7,-,-
COc1ccccc1Nc1nc(N)nc(CN2CCN(Cc3ccccc3)CC2)n1,-,-,-37,-,-
CN(C)CCNC(=O)c1sc2nc(-c3ccccc3)cc(C(F)(F)F)c2c1N,36.7,-,-,-,-
COc1ccc(-n2ncc(C(=O)NCCCN3CCCCC3)c2C2CCN(C(=O)OC(C)(C)C)CC2)cc1,-,-,-,-,-
COc1ccccc1N1CCN(C(=O)c2c(C)oc3ncn(C)c(=O)c23)CC1,-,-,-35,-,-
Cn1c(=O)oc2cc(S(=O)(=O)N3CCCC(C(=O)N4CCN(c5cccc(Cl)c5)CC4)C3)ccc21 (stereo unspecified),-,-,-32,-,-
O=C(c1ccco1)[C@@H]1[C@@H]2C(=O)N(c3ccc(F)cc3)C(=O)[C@@H]2C2c3ccccc3C=CN21 (stereo partly specified),-,-,-,-,-
O=C(Nc1ccc2c(c1)OCO2)c1ccc2c(c1)OCO2,-,-,-,-,-
c1ccc(-c2noc(CSc3nnc(Cc4cccs4)n3-c3ccccc3)n2)cc1,-,40,-,-,-
Cc1noc(C)c1S(=O)(=O)N1CCN(c2ccccc2)CC1,-,-,-63,.,-
COC(=O)c1ccccc1NC(=O)c1ccco1,-,-,-33.7,-,-
O=C(/C=C/c1ccc(F)cc1)Nc1nc2n(n1)C(c1ccc(Cl)cc1)C=C(c1ccccc1)N2 (stereo unspecified),-,-,-,-,-
S=C1NCN(Cc2ccco2)CN1,-,41,-,-,-
